# Source: ChEMBL document CHEMBL3988442, “University of Dundee, Small-Polar-MMV Screening Library” (2021)
# For part of these data: Potency and affinity values are given separately.
# What was measured:
# Set-up in all cases: scale not given: direction of the effect not stated beside the values
# [1] = biological target: Protein translocase subunit SecA (Escherichia coli (strain K12)) (UniProt P10408); test: Assay to Identify E. coli SecA ATPase Inhibitors; assay type: functional; settings: 30 µM
# Chain of Protein translocase subunit SecA (Escherichia coli (strain K12)) (P10408 whole entry): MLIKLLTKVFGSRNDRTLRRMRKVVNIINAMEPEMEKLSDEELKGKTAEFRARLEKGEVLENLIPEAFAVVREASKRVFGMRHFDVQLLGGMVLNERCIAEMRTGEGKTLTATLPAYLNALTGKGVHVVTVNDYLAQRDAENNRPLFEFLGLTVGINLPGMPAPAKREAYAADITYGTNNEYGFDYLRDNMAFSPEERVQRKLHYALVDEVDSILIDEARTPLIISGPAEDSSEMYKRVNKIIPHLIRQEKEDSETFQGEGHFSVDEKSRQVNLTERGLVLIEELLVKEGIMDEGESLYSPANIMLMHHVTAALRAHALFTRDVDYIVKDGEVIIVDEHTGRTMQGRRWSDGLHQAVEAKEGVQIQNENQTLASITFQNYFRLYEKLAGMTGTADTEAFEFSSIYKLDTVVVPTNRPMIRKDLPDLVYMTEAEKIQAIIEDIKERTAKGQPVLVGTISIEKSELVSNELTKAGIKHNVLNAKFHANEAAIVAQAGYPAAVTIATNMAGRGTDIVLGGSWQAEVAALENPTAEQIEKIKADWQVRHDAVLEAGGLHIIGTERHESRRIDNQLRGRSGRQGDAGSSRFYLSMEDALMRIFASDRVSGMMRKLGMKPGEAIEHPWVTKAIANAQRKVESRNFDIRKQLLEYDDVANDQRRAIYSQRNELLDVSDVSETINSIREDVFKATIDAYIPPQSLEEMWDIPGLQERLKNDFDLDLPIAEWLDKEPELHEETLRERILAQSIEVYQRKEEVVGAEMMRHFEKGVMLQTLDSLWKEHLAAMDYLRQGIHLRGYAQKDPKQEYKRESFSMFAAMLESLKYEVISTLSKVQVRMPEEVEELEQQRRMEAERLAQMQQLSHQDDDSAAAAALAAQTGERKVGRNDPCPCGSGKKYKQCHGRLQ
# [2] = biological target: T1, Ubiquitin-activating enzyme e1, putative (Leishmania donovani (strain BPK282A1)) (UniProt E9BSI1); test: Leishmania donovani Ubiquitin Activating Enzyme (LdE1); assay type: functional; settings: 30 µM
# T1 sequence (whole entry): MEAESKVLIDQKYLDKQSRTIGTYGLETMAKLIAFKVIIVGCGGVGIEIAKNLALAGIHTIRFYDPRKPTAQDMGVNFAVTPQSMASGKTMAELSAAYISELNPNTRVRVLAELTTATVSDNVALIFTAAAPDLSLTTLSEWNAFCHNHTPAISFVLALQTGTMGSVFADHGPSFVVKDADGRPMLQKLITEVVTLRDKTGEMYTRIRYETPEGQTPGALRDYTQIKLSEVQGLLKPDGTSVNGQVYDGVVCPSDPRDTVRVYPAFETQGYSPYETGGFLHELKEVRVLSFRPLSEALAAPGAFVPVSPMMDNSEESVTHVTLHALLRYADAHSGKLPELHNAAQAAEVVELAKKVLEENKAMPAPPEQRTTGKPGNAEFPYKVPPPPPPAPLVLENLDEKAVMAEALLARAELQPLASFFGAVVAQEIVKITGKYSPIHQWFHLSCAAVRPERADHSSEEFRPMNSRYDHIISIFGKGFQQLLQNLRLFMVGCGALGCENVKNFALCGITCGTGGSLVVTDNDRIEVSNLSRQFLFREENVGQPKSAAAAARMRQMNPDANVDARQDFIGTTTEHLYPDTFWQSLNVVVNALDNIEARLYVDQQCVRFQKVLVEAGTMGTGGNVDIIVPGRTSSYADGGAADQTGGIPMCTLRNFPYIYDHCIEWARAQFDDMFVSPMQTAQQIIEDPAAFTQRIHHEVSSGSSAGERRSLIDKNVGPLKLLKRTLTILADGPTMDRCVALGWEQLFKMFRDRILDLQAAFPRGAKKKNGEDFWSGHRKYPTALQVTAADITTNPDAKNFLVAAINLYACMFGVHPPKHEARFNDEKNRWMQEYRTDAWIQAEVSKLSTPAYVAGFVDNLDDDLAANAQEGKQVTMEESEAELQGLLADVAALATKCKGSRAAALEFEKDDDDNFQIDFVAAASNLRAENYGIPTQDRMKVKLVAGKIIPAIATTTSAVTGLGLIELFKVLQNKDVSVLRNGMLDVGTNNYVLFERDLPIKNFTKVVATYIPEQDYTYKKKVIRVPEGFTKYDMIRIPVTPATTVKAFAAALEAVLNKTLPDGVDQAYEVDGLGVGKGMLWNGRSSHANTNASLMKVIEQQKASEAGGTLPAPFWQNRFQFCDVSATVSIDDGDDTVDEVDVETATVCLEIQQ
# [3] = biological target: AMP-activated protein kinase, AMPK (Homo sapiens) (UniProt P54646+O43741+P54619+Q9UGJ0+Q9Y478+Q13131+Q9UGI9); test: AMP-dependent Kinase enzyme assay. An in vitro enzyme assay that detects ADP turnover that is directly proportional to AMPK activity. This uses naive AMPK that is activated during the assay with MK-8722; assay type: functional; settings: 30 µM
# [4] = biological target: Sialic acid-binding Ig-like lectin 9 (Homo sapiens) (UniProt Q9Y336); test: Hs-Siglec9 ALPHAscreen SOP 20170721; settings: 10 µM
# Chain of Sialic acid-binding Ig-like lectin 9 (Homo sapiens) (Q9Y336 whole entry): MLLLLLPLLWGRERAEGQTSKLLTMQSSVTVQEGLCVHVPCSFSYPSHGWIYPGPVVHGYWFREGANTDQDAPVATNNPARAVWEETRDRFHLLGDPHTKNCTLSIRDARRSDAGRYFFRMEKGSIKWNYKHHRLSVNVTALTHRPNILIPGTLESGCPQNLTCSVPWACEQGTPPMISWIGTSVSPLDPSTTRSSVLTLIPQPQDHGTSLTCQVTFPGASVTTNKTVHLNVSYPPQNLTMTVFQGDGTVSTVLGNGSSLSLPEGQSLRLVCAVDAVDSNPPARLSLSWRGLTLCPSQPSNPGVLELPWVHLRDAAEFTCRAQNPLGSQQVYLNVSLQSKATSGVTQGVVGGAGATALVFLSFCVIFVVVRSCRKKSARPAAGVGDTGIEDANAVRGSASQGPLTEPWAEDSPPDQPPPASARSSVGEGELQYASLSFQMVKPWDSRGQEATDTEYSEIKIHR
# [5] = tested on: Trypanosoma cruzi; test: Trypanosoma cruzi phosphomannomutase and mannose-1-phosphate guanylyltransferase assay; assay type: functional; settings: 10 µM
# [6] = biological target: T2, Arginase-2, mitochondrial (Homo sapiens) (UniProt P78540); test: in vitro enzyme assay to detect the production of urea directly proportional to the activity of Arginase II; assay type: functional; settings: 33.3 µM; note: in the data most compounds retested in dose-response had high values
# T2 sequence (whole entry): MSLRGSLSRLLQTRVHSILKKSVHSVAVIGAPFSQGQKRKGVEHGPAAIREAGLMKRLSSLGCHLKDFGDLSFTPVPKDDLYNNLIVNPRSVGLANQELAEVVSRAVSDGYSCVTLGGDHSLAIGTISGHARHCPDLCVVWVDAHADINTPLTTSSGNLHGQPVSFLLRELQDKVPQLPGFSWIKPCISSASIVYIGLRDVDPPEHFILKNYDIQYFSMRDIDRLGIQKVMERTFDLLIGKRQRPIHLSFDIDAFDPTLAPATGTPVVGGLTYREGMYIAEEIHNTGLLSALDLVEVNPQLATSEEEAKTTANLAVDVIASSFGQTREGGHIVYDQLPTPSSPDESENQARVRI
# [7] = biological target: T3, Proteasome subunit beta (Trypanosoma cruzi) (UniProt O96673); test: Trypanosoma cruzi proteasome chymotrypsin-like activity (TcProtChymo) assay.; note: in the data most compounds retested in dose-response had high values; assay type: functional; settings: 9.37 µM
# T3 sequence (whole entry): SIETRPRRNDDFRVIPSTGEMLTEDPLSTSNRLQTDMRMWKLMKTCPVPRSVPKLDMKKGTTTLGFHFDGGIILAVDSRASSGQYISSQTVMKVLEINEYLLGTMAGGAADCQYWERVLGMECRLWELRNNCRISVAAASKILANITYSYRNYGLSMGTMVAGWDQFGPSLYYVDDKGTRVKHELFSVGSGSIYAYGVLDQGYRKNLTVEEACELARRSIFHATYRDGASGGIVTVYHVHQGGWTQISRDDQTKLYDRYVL
# [8] = species on record: Homo sapiens; test: To identify inhibition of the IFN signalling (Jak-Stat) pathway via expression of an eGFP reporter gene under the control of an IFN-stimulated response element (ISRE) containing MxA promoter.; assay type: functional; settings: 30 µM
# [9] = biological target: T4, Tyrosyl-tRNA synthetase, putative (Trypanosoma cruzi (strain CL Brener)) (UniProt Q4DSP6); test: Trypanosoma cruzi tyrosyl tRNA synthetase (TcYRS) _High Tyrosine SOP; assay type: functional; settings: 30 µM; note: in the data most compounds retested in dose-response had high values
# T4 sequence (whole entry): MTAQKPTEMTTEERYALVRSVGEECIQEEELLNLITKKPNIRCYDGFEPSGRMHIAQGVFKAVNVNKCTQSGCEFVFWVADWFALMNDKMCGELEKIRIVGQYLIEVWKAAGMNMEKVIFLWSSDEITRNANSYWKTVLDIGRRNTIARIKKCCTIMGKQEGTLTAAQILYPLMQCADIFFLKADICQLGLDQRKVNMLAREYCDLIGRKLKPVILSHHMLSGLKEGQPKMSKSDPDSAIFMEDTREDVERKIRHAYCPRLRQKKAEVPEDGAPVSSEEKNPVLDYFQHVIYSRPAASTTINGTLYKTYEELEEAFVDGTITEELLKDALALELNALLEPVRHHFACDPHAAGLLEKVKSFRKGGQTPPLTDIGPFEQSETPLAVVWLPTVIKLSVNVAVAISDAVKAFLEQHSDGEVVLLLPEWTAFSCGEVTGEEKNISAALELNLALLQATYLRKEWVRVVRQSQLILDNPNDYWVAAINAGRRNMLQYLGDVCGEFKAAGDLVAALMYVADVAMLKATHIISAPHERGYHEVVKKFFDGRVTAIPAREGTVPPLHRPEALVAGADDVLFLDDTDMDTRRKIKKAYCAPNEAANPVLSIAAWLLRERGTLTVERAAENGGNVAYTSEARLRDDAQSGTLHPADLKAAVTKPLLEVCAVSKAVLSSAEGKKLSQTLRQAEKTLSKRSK
# [10] = biological target: T4, Tyrosyl-tRNA synthetase, putative (Trypanosoma cruzi (strain CL Brener)); test: Trypanosoma cruzi tyrosyl tRNA synthetase (TcYRS) SOP; assay type: functional; settings: 30 µM
# [11] = biological target: Chromo domain-containing protein 1 (Saccharomyces cerevisiae (strain ATCC 204508 / S288c) (Baker's yeast)) (UniProt P32657); test: ScCHD-1 Enzyme Inhibition Assay; assay type: functional; settings: 30 µM; note: in the data most compounds retested in dose-response had high values
# Chain of Chromo domain-containing protein 1 (Saccharomyces cerevisiae (strain ATCC 204508 / S288c) (Baker's yeast)) (P32657 whole entry, the tested form may be a part): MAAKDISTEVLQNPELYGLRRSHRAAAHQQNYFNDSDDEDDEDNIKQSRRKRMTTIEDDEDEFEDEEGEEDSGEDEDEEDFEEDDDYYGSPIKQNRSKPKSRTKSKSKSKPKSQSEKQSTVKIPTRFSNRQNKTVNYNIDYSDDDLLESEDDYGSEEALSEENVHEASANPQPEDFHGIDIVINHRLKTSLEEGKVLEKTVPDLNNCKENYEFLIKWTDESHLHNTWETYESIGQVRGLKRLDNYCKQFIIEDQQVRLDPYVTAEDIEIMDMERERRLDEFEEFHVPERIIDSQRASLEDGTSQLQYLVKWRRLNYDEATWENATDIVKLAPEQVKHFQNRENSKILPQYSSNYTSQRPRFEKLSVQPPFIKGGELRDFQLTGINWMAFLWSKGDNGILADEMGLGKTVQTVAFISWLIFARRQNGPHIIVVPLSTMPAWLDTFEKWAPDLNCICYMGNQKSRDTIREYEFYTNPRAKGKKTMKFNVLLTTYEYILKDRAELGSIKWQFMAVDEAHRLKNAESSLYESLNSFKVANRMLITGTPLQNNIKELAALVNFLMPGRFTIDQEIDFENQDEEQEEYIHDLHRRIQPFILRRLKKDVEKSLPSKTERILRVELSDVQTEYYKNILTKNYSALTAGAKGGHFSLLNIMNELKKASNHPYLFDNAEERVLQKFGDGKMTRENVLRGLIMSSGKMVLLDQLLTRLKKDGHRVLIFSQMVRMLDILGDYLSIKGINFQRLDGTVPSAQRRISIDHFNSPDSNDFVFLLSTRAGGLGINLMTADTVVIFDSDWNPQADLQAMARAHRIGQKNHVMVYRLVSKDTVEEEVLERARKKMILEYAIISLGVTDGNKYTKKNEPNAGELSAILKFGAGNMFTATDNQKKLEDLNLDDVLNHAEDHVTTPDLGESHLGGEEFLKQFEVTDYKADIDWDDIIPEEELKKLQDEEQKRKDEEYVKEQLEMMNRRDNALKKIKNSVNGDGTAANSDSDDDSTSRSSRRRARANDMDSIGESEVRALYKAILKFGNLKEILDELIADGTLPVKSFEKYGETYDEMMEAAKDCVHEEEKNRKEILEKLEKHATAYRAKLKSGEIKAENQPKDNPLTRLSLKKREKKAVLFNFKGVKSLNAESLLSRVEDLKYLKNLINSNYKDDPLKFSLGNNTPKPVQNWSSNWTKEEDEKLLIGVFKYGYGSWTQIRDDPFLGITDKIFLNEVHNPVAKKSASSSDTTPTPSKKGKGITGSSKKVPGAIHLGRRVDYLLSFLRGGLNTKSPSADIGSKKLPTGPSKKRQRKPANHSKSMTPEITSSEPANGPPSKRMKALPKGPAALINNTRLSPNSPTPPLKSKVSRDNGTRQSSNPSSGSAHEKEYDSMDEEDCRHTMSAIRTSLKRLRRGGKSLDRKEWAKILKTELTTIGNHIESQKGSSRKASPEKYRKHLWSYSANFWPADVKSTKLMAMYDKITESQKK
Compound,Percent Effect [1] [%],Percent Effect [2] [%],Percent Effect [3] [%],Percent Effect [4] [%],Percent Effect [5] [%],Percent Effect [6] [%],Percent Effect [7] [%],Percent Effect [8] [%],Percent Effect [9] [%],Percent Effect [10] [%],Percent Effect [11] [%]
CNc1oc(-c2ccc(OC)c(S(=O)(=O)N3CCCCC3)c2)nc1C#N,-1.33,1.33,15.5,7.55,-5.7,-6.51,9.98,-4.26,5.29,2.56,-9.36
Cc1ccc(-c2nnc(SCC(=O)O)n2-c2ccc(C)cc2)cc1,-2.58,13.3,1.28,2.44,3.74,1.17,13.8,28.5,6.38,-98.7,-3.8
Cc1nc(C2CCCN2CCCS(=O)(=O)N(C)C)no1 (stereo unspecified),-4.22,28.9,-4.98,-5.59,2.26,-0.383,13.4,10.9,-5.39,17.1,-9.28
O=C(NCCn1ccnc1)NCC(c1ccco1)N1CCCCC1 (stereo unspecified),-3.12,2.6,4.65,2.57,-4.41,1.9,3.64,13.9,2.86,2.35,-18.2
CC(=O)Nc1c(C)cnn1Cc1cc(F)ccc1F,-3.16,0,0.653,2.06,-3.99,1.56,2.09,12.2,2.73,6.17,-0.196
COc1ccc(NC(=O)Cn2nc(C)c(C)cc2=O)cc1OC,-0.134,0,-0.466,23.4,5.79,20.5,8.97,2.79,0.529,9.76,-7.49
Cn1c(C(F)(F)F)nn(CCNC(=O)NCc2ccccc2)c1=O,-6.75,0,-5.98,26.1,7.25,15,1.6,8.74,4.3,12.5,-7.03
CCc1ccc(C(=O)N2CCCC(n3cncn3)C2)o1 (stereo unspecified),-10.1,-4.17,-1.09,-2.11,-2.82,-2.21,7.37,4.2,3.16,-2.56,3.19
COc1cccc(-c2noc(-c3ccc(NCC4CC4)nc3)n2)c1OC,-6.26,0,-3.38,6.76,8.47,2.08,11,31.3,4.92,13.6,-1.62
CS(=O)(=O)N1CC[C@H]2C[C@@H](C(=O)N3CCOCC3)O[C@@H]2C1,-3.64,-8,8.84,4.61,-1.54,-53.2,2.73,-12.5,-2.08,-7.5,1.18
Cc1ccc(CNC2CCN(CCc3ccncc3)CC2)cc1C,-4.25,-5.41,-4.58,7.82,5.47,18.8,5.5,-6.77,2.97,8.54,29.8
CS(=O)(=O)CC(=O)N1C[C@@H]2COC[C@]2(c2nnc(C3CC3)o2)C1,-5.11,21.3,-7.29,-4.69,3.86,-53.9,14,19.8,3.12,22.5,-11.9
CCn1cnnc1C1CCN(C(=O)C(OC)c2ccccc2)CC1 (stereo unspecified),-2.02,18.2,6.32,-9.96,5.58,-1.05,17.9,-11,8.57,18.8,-17.7
CC(C)c1ncc2c(n1)CN(Cc1cccc(OCC(N)=O)c1)CC2,-3.71,10.5,-32.8,10.8,2.44,4.6,-1,-8.11,8.33,0,4.59
CNS(=O)(=O)CCCN1CCCC1c1noc(C2CC2)n1 (stereo unspecified),0.851,-2.53,9.34,-2.31,-2.74,4.56,9.91,10.4,0.493,1.27,-7.17
c1nc(COCC2CC2)c2n1CCCN(CC1CC1)C2,-8.2,-2.67,1.44,3.77,-2.12,-22.4,-0.513,-0.93,-1.04,0,0.35
CCc1nc(CN(C(C)=O)C2CCN(Cc3cnc(C)cn3)C2)no1 (stereo unspecified),-1.41,22.8,-8.69,-10.4,-3.31,4.18,5.16,27.4,4.43,13.9,-6.99
CCC(CC)C(CNC(=O)Nc1cc(C)nn1C)N1CCOCC1 (stereo unspecified),-4.23,17.7,3.07,-7.11,9.54,-5.32,9.75,4.35,8.37,11.4,-9.76
CCn1cc(NC(=O)C2CCN(CCOC(C)C)CC2)cn1,-6.99,7.89,-2.47,-0.756,-6.07,-3.6,3.98,6.54,2.46,3.7,0.215
O=c1[nH]c(CCN2CCCC(Cn3cncn3)C2)nc2ccccc12 (stereo unspecified),-4.26,13.5,0.62,16.8,6.78,0.924,2.33,14.5,4.95,11,-3.63
Cc1oc(C)c(C(=O)NCc2ccccc2S(=O)(=O)N(C)C)c1C,-1.39,10.5,8.5,1.67,-3.01,-3.83,8.19,2.68,1.47,7.32,-5.82
